This passage reports growth inhibition, inhibition and outcome results from PubChem BioAssay.

The nature of assay [1]: antimalarial activity against Dd2 strain (AID 2302;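 active = growth inhibition above 50% at the single 2 µM test dose, taken to imply half-maximal potency below 2 µM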;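 also: 0% = DMSO untreated growth and 100% = chloroquine plus artemisinin killed control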). Conditions: P. falciparum Dd2 in RBCs, LDH growth readout, 72 h; at 2 µM; active compounds read high.
Assay [2] is described as follows: human hepatoma cell viability loss – ATP luminescence, cytotoxicity control for P. falciparum antimalarial project, primary screen (AID 2303;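 active = inhibition above 50%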;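 also: 0% = DMSO wells and 100% = digitonin-killed cells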). Conditions: HepG2 viability, 24-48 h, at 10 µM, active compounds read high.
In assay [3] the target is L-lactate dehydrogenase (Plasmodium falciparum (isolate CDC / Honduras)) (UniProt Q27743). Briefly: PfLDH activity inhibition – cell lysate, 3D7 strain, counter-screen for P. falciparum growth inhibition project (AID 2304).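 Also: 0% = vehicle and 100% = reference inhibitor.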 Conditions: P. falciparum 3D7 crude extract, LDH APAD/NBT absorbance; at 2 µM; active compounds read high.
Assay [4] can be described thus: inhibition of 3D7 malaria parasite growth – strain 3D7 (AID 2306).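 Also: 0% = DMSO wells and 100% = chloroquine plus artemisinin control wells.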 Conditions: P. falciparum 3D7 erythrocytic growth, LDH absorbance, 72 h; at 2 µM; active compounds read high.
Assay [5] has as its target Calcium-dependent protein kinase 1 (Plasmodium falciparum (isolate 3D7)) (UniProt P62344). Briefly: PfCDPK1 kinase inhibitors, biochemical, TCAMS library (AID 1159585; cut-off not given, nearly all actives have IC50 up to about 0.98 µM;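 also: inhibitors leave more ATP so luminescence rises with inhibition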). Conditions: recombinant PfCDPK1, Kinase-Glo ATP depletion luminescence. On the technique in general: Kinase-Glo measures the ATP left after a reaction by luminescence.
For assay [6], the target named is Plasmodium falciparum protein kinase 6 (PK6, PF3D7_1337100) (UniProt Q8IDW1). Description: PfPK6 kinase inhibitors, biochemical, TCAMS library (AID 1159586). The note with it: recombinant PfPK6, Kinase-Glo ATP depletion luminescence.
Assay [7] has as its target Protein kinase 7 (PK7), Plasmodium falciparum 3D7 (PF3D7_0213400) (UniProt Q7YTF7). Description: inhibition of Plasmodium PK7 catalytic activity – biochemical, TCAMS antimalarial set, Kinase-Glo luminescence (AID 1159587). The note with it: recombinant PfPK7, Kinase-Glo ATP depletion luminescence.
Assay [8] concerns the target Calcium-dependent protein kinase 4 (Plasmodium falciparum (isolate 3D7)) (UniProt Q8IBS5). Briefly: PfCDPK4 kinase inhibitors, biochemical, TCAMS library (AID 1159588; cut-off not given, nearly all actives have IC50 up to about 0.91 µM). The note with it: recombinant PfCDPK4, Kinase-Glo ATP depletion luminescence.

Unmarked numbers belong to inactive results. For some of these results: Potency and affinity values are given separately. Activity calls are given as the source filed them. Unless noted, no rule for the calls is given here.

Protein kinase 7 (PK7), Plasmodium falciparum 3D7 (PF3D7_0213400), sequence (Q7YTF7 1-343): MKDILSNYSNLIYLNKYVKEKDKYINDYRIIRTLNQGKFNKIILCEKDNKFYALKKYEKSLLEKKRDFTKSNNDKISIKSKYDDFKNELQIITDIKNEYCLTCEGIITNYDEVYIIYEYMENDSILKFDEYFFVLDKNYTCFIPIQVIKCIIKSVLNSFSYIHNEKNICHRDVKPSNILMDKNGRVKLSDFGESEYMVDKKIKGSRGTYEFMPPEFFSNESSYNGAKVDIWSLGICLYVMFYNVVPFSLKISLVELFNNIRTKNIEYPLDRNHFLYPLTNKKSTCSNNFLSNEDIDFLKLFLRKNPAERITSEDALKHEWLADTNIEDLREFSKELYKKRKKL
Plasmodium falciparum protein kinase 6 (PK6, PF3D7_1337100), sequence (Q8IDW1 1-305): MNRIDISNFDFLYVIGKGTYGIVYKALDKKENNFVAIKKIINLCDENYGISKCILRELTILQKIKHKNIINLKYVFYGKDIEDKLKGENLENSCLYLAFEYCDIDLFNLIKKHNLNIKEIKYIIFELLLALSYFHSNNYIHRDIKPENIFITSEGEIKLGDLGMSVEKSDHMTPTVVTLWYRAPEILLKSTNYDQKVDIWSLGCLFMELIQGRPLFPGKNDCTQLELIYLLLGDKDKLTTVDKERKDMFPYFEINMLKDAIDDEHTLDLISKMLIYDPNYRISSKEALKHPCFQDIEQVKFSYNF
Calcium-dependent protein kinase 4 (Plasmodium falciparum (isolate 3D7)), sequence (Q8IBS5 whole entry, looked up): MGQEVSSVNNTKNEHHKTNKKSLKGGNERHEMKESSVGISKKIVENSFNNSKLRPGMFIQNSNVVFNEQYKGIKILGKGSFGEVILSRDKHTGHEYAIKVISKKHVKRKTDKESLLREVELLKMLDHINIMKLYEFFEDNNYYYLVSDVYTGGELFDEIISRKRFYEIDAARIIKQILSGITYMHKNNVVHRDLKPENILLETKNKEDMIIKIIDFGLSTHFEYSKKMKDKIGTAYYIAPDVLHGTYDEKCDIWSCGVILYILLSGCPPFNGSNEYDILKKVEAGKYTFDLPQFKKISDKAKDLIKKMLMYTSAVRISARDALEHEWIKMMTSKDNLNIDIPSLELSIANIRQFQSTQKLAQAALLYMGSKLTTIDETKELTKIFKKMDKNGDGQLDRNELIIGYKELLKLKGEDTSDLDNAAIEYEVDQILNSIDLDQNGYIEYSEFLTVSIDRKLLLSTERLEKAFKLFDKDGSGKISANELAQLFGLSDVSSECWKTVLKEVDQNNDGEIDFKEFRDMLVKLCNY
L-lactate dehydrogenase (Plasmodium falciparum (isolate CDC / Honduras)), sequence (Q27743 whole entry, looked up): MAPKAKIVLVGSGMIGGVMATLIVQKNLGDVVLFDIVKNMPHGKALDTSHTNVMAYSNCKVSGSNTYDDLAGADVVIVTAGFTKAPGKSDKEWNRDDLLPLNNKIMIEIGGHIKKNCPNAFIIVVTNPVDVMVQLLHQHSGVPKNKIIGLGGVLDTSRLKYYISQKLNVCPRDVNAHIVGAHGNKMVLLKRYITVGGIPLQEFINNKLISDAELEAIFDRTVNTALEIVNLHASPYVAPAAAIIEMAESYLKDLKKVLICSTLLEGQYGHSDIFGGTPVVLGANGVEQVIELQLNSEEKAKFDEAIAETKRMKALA
Calcium-dependent protein kinase 1 (Plasmodium falciparum (isolate 3D7)), sequence (P62344 whole entry, looked up): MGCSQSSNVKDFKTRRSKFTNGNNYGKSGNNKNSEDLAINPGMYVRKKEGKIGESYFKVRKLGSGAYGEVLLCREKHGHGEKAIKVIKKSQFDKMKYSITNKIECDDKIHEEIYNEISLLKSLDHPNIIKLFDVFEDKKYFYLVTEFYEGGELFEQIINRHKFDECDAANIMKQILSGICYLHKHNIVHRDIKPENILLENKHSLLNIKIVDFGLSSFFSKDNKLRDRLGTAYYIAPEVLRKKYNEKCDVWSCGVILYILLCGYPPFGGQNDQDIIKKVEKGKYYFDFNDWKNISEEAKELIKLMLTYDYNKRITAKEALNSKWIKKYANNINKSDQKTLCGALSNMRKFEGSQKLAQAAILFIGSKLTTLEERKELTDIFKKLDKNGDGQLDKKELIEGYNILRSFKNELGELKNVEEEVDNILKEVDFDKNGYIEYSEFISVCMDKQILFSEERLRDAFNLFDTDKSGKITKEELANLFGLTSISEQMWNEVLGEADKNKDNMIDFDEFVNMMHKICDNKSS

By inhibition is commonly meant the change of the read-out against control, counted positive when it falls. For the compound `COc1ccccc1CCN(C)CCN1CCC(NC(=O)c2ccc(-c3ccc(C(F)(F)F)cc3)cc2)CC1`, the growth inhibition in assay [1] is 15%; in assay [4], 92% (active). Further, the inhibition in assay [2] was 46%; in assay [3], -2%. In addition, the result in assay [5], in assay [6], in assay [7] and in assay [8] was inactive.
Turning to `COc1ccc(OC)c(Cc2cnc3nc(N)[nH]c(=O)c3c2C)c1`, the growth inhibition in assay [1] is 4%; in assay [4], 98% (active). The inhibition is 62% (active) in assay [2] and 3% in assay [3]. Further, the result in assay [5], in assay [6], in assay [7] and in assay [8] was inactive.
Turning to `N#Cc1ccc(-c2ccc(C(=O)NCC3CCN(CCN4CCC(c5ccc6c(c5OCC(N)=O)CCCC6)CC4)CC3)cc2)cc1`, the growth inhibition in assay [1] and in assay [4] was 99% (active) in each case. The inhibition in assay [2] is 56% (active); in assay [3] it was -7%. Also, the result in assay [5], in assay [6], in assay [7] and in assay [8] was inactive.
Consider `Cc1ccc2c(Cl)c(C(=O)N3CC(C)OC(C)C3)sc2c1` (stereo not given), for which the growth inhibition in assay [1] is 98% (active); in assay [4], 100% (active). The figures for the inhibition in assay [2] and in assay [3] were 4% and 3%, respectively. Moreover, the outcome in assay [5], in assay [6], in assay [7] and in assay [8] was inactive.
As for `O=c1cc(NCCCNCc2cccc(I)c2)[nH]c2ccccc12`, the growth inhibition is 9% in assay [1] and 90% (active) in assay [4]. The figures for the inhibition in assay [2] and in assay [3] were 10% and -1%, respectively. Besides, the result in assay [5], in assay [6], in assay [7] and in assay [8] was inactive.
As for `Cc1cc(-c2cccc3c(C(=O)N4CCc5cc6nccc(N7CCN8CCC[C@H]8C7)c6cc54)cccc23)cc(C)n1`, the growth inhibition in assay [1] is 76% (active); in assay [4], 97% (active). The inhibition is 13% in assay [2] and -3% in assay [3]. The outcome in assay [5], in assay [6], in assay [7] and in assay [8] was inactive.
For the compound `CCOc1ccc(-c2nc(NC(=O)Cc3cccc(OC)c3)sc2C)cc1`, the growth inhibition is 28% in assay [1] and 97% (active) in assay [4]. Also, the inhibition in assay [2] is 15%; in assay [3], 3%. For the same compound, the result in assay [5], in assay [6], in assay [7] and in assay [8] was inactive.
On to `O=c1[nH]c2ccc(Nc3nccc(NCCc4ccccc4)n3)cc2[nH]1`, for which the growth inhibition in assay [1] is 6%; in assay [4], 101% (active). Besides, the inhibition in assay [2] was -1%; in assay [3], 3%. Also, the result in assay [5], in assay [6], in assay [7] and in assay [8] was inactive.
`COc1ccc2nc(NC3=NC4(c5ccccc5)N=C(Nc5nc6ccc(OC)cc6[nH]5)NC4(c4ccccc4)N3)[nH]c2c1` (stereo not given): the results for the growth inhibition in assay [1] and in assay [4] were 85% (active) and 100% (active), respectively. Also, the inhibition in assay [2] is -5%; in assay [3], -6%. Further, the result in assay [5], in assay [6], in assay [7] and in assay [8] was inactive.
Take `CC(C)=CCN1CCC(C(=O)Nc2ccc(-c3nc4ccccc4[nH]3)cc2)CC1`: the figures for the growth inhibition in assay [1] and in assay [4] were -1% and 95% (active), respectively. Also, the inhibition in assay [2] was -2%; in assay [3] it was -3%. In addition, the result in assay [5], in assay [6], in assay [7] and in assay [8] was inactive.
For the compound `CCCN(Cc1nnc(-c2cccs2)o1)C(=O)CSc1nnnn1-c1cc(C)cc(C)c1`, the growth inhibition in assay [1] was 71% (active); in assay [4], 92% (active). The inhibition in assay [2] is 2%; in assay [3], 8%. In addition, the outcome in assay [5], in assay [6], in assay [7] and in assay [8] was inactive.
With `CN1C(=CC(=O)NC(=O)c2ccccc2)C(C)(C)c2ccccc21`, the growth inhibition is 89% (active) in assay [1] and 93% (active) in assay [4]. Moreover, the inhibition in assay [2] is -5%; in assay [3] it was 4%. The outcome in assay [5], in assay [6], in assay [7] and in assay [8] was inactive.
As for `O=C(Nc1ccc(OC2CCN(Cc3ccccc3)CC2)c(Cl)c1)c1ccsc1`, the growth inhibition is 92% (active) in assay [1] and 87% (active) in assay [4]. The inhibition in assay [2] is 3%; in assay [3], 4%. In addition, the result in assay [5], in assay [6], in assay [7] and in assay [8] was inactive.
As for `CC(C)(C)C1CCc2onc(C(=O)Nc3cc(Cl)ccc3O)c2C1` (stereo not given), the growth inhibition in assay [1] was 82% (active); in assay [4], 98% (active). Further, the values for the inhibition in assay [2] and in assay [3] were 5% and -2%, respectively. The outcome in assay [5], in assay [6], in assay [7] and in assay [8] was inactive.
Regarding `CS(=O)(=O)c1ccc(CCNCc2ccc(-c3ccc(CN(C(=O)C4CCCC4)C4CCN(Cc5ccccc5)CC4)cc3)nc2)cc1`, the growth inhibition in assay [1] was 20%; in assay [4], 91% (active). Moreover, the inhibition is 24% in assay [2] and -6% in assay [3]. For the same compound, the outcome in assay [5], in assay [6], in assay [7] and in assay [8] was inactive.
For `Cc1ccc(C)c2c1[nH]c1ccc(C3=NCCN3)cc12`, the growth inhibition was -6% in assay [1] and 100% (active) in assay [4]. The values for the inhibition in assay [2] and in assay [3] were 29% and -3%, respectively. The result in assay [5], in assay [6], in assay [7] and in assay [8] was inactive.
With `N#Cc1cccc(NC(=O)c2ccc(S(=O)(=O)NCC3CCCN3CC3CCCCC3)cc2)c1` (stereo not given), the figures for the growth inhibition in assay [1] and in assay [4] were 18% and 88% (active), respectively. Moreover, the inhibition was 25% in assay [2] and 4% in assay [3]. Moreover, the result in assay [5], in assay [6], in assay [7] and in assay [8] was inactive.
Take `COc1ccc2nc(C)cc(NN=Cc3cccc([N+](=O)[O-])c3)c2c1`: the growth inhibition in assay [1] is 97% (active); in assay [4], 102% (active). Besides, the inhibition in assay [2] was 6%; in assay [3], 7%. The outcome in assay [5], in assay [6], in assay [7] and in assay [8] was inactive.
Consider `O=C(/C=C/c1ccc(Cl)c(Cl)c1)NCCCCCN1CCCC(CNC(=O)/C=C/c2ccccc2)C1` (stereo not given), for which the figures for the growth inhibition in assay [1] and in assay [4] were 6% and 98% (active), respectively. For the same compound, the inhibition is 37% in assay [2] and -7% in assay [3]. The result in assay [5], in assay [6], in assay [7] and in assay [8] was inactive.
`Oc1ccc2ccccc2c1CNCC1CCCCC1`: the growth inhibition in assay [1] is 93% (active); in assay [4], 98% (active). In addition, the inhibition in assay [2] was -12%; in assay [3], -5%. The outcome in assay [5], in assay [6], in assay [7] and in assay [8] was inactive.
